# Most compounds without a hit are left out; they make up all but 2.1% or so of the library.
# Gli-Sufu block: Gli-Sufu pathway antagonists, primary screen, luciferase luminescence, Sufu-KO-LIGHT cells, uHTS. inhibition, % at 5 µM. 0.74% of 340,000 active. Sufu-KO-LIGHT fibroblasts, Gli luciferase reporter luminescence;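 active means inhibition above about 55%, limit read from the data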;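 further: 0% = DMSO-treated cells and 100% = wells with medium but no cells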
# GalR3 antagonist: GalR3 antagonists in HEK293 cells, primary screen, cell-based, fluorescence readout | HEK293 GalR3-CNG cAMP membrane potential fluorescence; galR3 body fused to GalR1 C-terminus | inhibition, % at 3 µM | 0.44% of 360,000 active;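 active means inhibition above the screen-wide average plus 3 SD, cut at about 13% in these data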;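 further: forskolin and galanin both at EC90 stimulate the cells; cAMP rise reported by CNG channel membrane potential dye signal; 0% = forskolin plus galanin with DMSO and 100% = forskolin alone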
# Target sequence (O60755 1-299 limits assumed): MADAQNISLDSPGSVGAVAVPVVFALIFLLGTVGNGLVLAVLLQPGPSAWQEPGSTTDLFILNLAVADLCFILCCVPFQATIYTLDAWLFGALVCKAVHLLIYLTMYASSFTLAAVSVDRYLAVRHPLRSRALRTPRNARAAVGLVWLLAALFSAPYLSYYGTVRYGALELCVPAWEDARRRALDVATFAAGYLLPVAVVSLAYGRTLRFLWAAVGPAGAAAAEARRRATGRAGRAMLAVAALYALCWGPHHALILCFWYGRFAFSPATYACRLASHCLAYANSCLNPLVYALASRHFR
# Env fusion inh: inhibitors of HIV-1 Env-driven cell-cell fusion, primary screen, HeLa-JRFL effector, CEM21 target cells, luciferase. inhibition, % at 12.3 µM. 1.1% of 360,000 active. AID 651610, 2012;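 active means mean replicate inhibition score of at least 50 and every replicate individually at or above 50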;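 further: 0% = plate neutral controls and 100% = maraviroc near 300 nM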
# aDG glyco act: activators of alpha-DG glycosylation, primary screen, uHTS, Pro5-aDG cells, AlphaScreen; activation, % at 10 µM; AID 624168, 2012; alpha-DG glycosylation AlphaScreen (IIH6); 0% Pro5, 100% B10-LARGE cell signal; 0.22% of 360,000 active;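 active means activation of at least 8% versus controls, or a plate z-score of at least 8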;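 further: Pro5 are CHO cells carrying HIG-tagged alpha-DG that lacks glycosylation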
# COUP-TFII inh: NR2F2 transcriptional activity inhibitors, primary screen, cell-based, luciferase reporter, HEK293T, luminescence | 0.7% of 370,000 active | inhibition, % at 8.6 µM | AID 686940, 2013 | HEK293T NGFI-A luciferase reporter;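 active means inhibition above a per-plate cutoff, mean inhibition of test wells between control levels plus 3 SD, cut at about 38% in these data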;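 further: cells cotransfected with COUP-TFII expression vector driving the NGFI-A reporter; 0% = median of COUP-TF2 test wells and 100% = reporter-only cells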
# Target sequence (P24468 whole entry, looked up): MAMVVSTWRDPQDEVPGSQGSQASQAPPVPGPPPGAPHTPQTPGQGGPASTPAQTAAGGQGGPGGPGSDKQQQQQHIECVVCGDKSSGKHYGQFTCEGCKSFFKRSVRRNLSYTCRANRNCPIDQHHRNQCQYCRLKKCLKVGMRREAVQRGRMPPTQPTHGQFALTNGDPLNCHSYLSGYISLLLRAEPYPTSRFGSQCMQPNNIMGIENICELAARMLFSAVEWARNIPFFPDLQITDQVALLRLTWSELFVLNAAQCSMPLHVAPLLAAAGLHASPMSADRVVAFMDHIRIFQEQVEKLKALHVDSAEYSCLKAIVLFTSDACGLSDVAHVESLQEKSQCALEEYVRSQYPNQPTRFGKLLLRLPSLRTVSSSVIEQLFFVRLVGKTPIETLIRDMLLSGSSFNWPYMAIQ
# Starred values were filed as active, the others as inactive; nt = not tested or not shown; [ ] = dose if it differs, or a comment.
SMILES,Gli-Sufu block,GalR3 antagonist,Env fusion inh,aDG glyco act,COUP-TFII inh
C[C@@H]1CN([C@H](C)CO)C(=O)c2cc(NC(=O)CCC(F)(F)F)ccc2O[C@@H](C)CCCCO[C@@H]1CN(C)C(=O)NC1CCCCC1,nt,nt,-0.4[16.7 µM],nt,nt
Cn1c(=O)c2c(nc(SCC(=O)NCc3ccc4c(c3)OCO4)n2Cc2ccc(F)cc2)n(C)c1=O,10.5,-5.8,137.5*,0.0,4.9
COc1ccc(NC(=O)Nc2ccc3c(c2)CC(=O)N([C@@H](C)CO)C[C@H](C)[C@H](CN(C)S(=O)(=O)c2cccs2)O3)cc1,nt,nt,75.3*[16.7 µM],nt,nt
CC(NC(=O)Cc1cccs1)C(c1cccs1)N1CCN(c2ccccc2F)CC1 (stereo not given),6.0,-3.3,61.7*,0.3,-12.5
Cc1cc(Cl)c(S(=O)(=O)N2CCN(c3ccc(F)cc3)CC2)cc1OCC(N)=O,-7.2,2.4,32.5,0.0,6.6
COc1ccc(CN(C)C[C@@H]2Oc3ccc(NC(=O)C4CC4)cc3C(=O)N([C@@H](C)CO)C[C@@H]2C)cc1,nt,nt,14.6[16.7 µM],nt,nt
CCOc1ccc(CN(C(=O)c2oc3ccccc3c2C)C2CCS(=O)(=O)C2)cc1 (stereo not given),5.1,-4.3,27.4,0.2,0.7
C/C(=N\NC(=O)c1ccccn1)c1ccc(Cl)cc1,-91.3,0.3,-50.0,-0.1,-47.4
O=C(Nc1ccccc1F)NC1CCN(Cc2nnnn2Cc2ccc(F)cc2)CC1,15.8,-5.4,-16.5,0.2,0.7
C[C@@H]1CN([C@H](C)CO)S(=O)(=O)c2ccc(-c3ccncc3)cc2O[C@@H]1CN(C)Cc1ccc(Oc2ccccc2)cc1,nt,nt,58.7*[16.7 µM],nt,nt
Cc1ccc(S(=O)(=O)Nc2ccc3c(c2)C(=O)N([C@H](C)CO)C[C@@H](C)[C@H](CN(C)C(=O)Nc2ccccc2)OCCCC[C@@H](C)O3)cc1,nt,nt,-75.7[16.7 µM],nt,nt
O=C(c1ccc(Cl)c(Cl)c1)N1CCC(=O)N([C@H](COCc2ccc(Cl)cc2)Cc2ccccc2)CC1,nt,-8.8,-5.6,0.0,-11.2
C[C@@H]1CCCCO[C@H](CN(C)S(=O)(=O)c2cn(C)cn2)[C@H](C)CN([C@H](C)CO)C(=O)c2cc(NC(=O)CCCN(C)C)ccc2O1,nt,nt,4.9[16.7 µM],nt,nt
CCOc1ccccc1-c1noc(CCC(=O)Nc2cccnc2)n1,-0.8,-9.3,-10.5,0.0,17.4
CCOC(=O)[C@]12CCCC=C1N(CCC1=CCCCC1)C(=O)[C@H](CC(=O)NCc1ccc(OC)c(OC)c1)C2,nt,-6.3,70.9*,0.1,-1.8
CC(=O)NC1=NN(C(C)=O)C(C)(c2ccc3ccccc3c2)S1 (stereo not given),4.2,1.7,13.5,0.2,1.6
NC(=O)NC[C@@H]1CC[C@@H](Cc2ccc(-c3ccccc3)cc2)O1,-68.1,nt,nt,0.0,nt
COc1ccc(NC(=O)CN2CCC(C(N)=O)(N3CCCCC3)CC2)cc1,0.0,-2.4,76.7*,-0.2,18.1
C[C@H](CO)N1C[C@H](C)[C@H](CN(C)S(=O)(=O)c2ccc(Cl)cc2)Oc2ccc(NC(=O)C3CCCCC3)cc2CC1=O,nt,nt,63.2*[16.7 µM],nt,nt
NC(=O)C1CCN(C(=O)c2cc3ccccc3cc2O)CC1,-5.4,-4.2,63.4*,0.5,0.5
O=C(CSCc1nc2ccccc2[nH]1)Nc1ccc2ccccc2c1,31.1,5.7,70.6*,0.1,0.6
CCOc1cc(S(=O)(=O)NCc2ccccc2)c(OCC)cc1-n1cnnn1,-9.2,-3.8,-19.4,-0.2,-6.8
CCOc1cc(CNCCc2ccc(S(N)(=O)=O)cc2)ccc1OCc1ccccc1,45.7,-7.6,-25.6,5.7*,-12.9
COc1ccccc1C(=O)NC(=S)Nc1ccc(N2CCN(C(=O)c3ccco3)CC2)cc1,32.8,-2.8,19.5,0.2,23.0
CC(C)c1ccccc1-n1c(SCC(=O)N2CCc3ccccc3C2)nc2ccccc2c1=O,35.1,-4.2,59.9*,0.5,1.8
SMILES,Gli-Sufu block,GalR3 antagonist,Env fusion inh,aDG glyco act,COUP-TFII inh
CON(C)c1nc(OCCNC(=O)COc2ccc(Cl)cc2C)nc(N(C)C)n1,1.0,-1.9,162.7*,0.0,16.6
N=C1S/C(=C\c2ccc(-c3cccc(Cl)c3)o2)C(=O)N1c1nccs1,87.8*,1.3,nt,-0.5,-5.4
Cc1ccc(NC(=O)c2c(C(F)(F)F)nn(C)c2SCc2cccc(C(F)(F)F)c2)cc1C,46.1,-5.0,87.1*,2.9,29.4
Cc1ccc2[nH]c3c(c2c1)CN(C(=O)CN1c2ccc(F)cc2CCC1C)CC3 (stereo not given),8.4,-3.4,59.7*,0.6,22.4
C[C@H](CO)N1C[C@H](C)[C@H](CN(C)Cc2ccccc2F)Oc2cc(C3=CCCC3)ccc2S1(=O)=O,nt,nt,68.4*[16.7 µM],nt,nt
COc1ccc2c3c([nH]c2c1)[C@H](CO)N(C(=O)C1CC1)CC31CCN(C)CC1,nt,nt,5.0[16.7 µM],nt,nt
Cc1ccc(C(=O)N2CCCC(CCC(=O)N3CCN(c4ccccn4)CC3)C2)cc1C (stereo not given),10.4,-6.4,3.9,1.6,31.5
COC(=O)[C@@]1(Cc2ccccc2)[C@H]2C(=O)N(Cc3ccccc3)C(=O)[C@H]2[C@H]2CN=C(SCc3ccccc3)N21,7.2,-5.6,76.1*,4.4,3.5
CO[C@@H]1CN(C)C(=O)c2ccc(NC(=O)C3CCC3)cc2OC[C@H](C)N(CC2CCCCC2)C[C@H]1C,nt,-4.2,-4.4[16.7 µM],0.4,-12.4
C[C@@H]1CN([C@@H](C)CO)C(=O)c2cc(NC(=O)CCC(F)(F)F)ccc2O[C@@H](C)CCCCO[C@H]1CN(C)C(=O)C1CCCCC1,nt,nt,6.6[16.7 µM],nt,nt
CCc1ccccc1NC(=O)CSc1ccsc1[N+](=O)[O-],7.5,2.5,3.8,0.0,14.9
Cc1ccc(-c2ccc3c(c2)O[C@@H](CN(C)Cc2ccncc2)[C@H](C)CN([C@H](C)CO)S3(=O)=O)cc1,nt,nt,89.9*[16.7 µM],nt,nt
c1ccc(-c2ccc3c(n2)CCCN3Cc2ccccn2)cc1,nt,-5.7,61.5*,nt,-39.8
COc1ccc(N2C(=O)CC(NCc3ccncc3)C2=O)cc1 (stereo not given),-2.4,7.0,nt,-0.1,6.3
Cc1ccc(S(=O)(=O)Nc2ccc3c(c2)C(=O)N([C@H](C)CO)C[C@@H](C)[C@H](CN(C)S(=O)(=O)c2ccc(F)cc2)O3)cc1,nt,nt,59.7*[16.7 µM],nt,nt
CCOc1ccc(-c2c(=O)n(OCc3ccccn3)c3ccccc3[n+]2[O-])cc1,2.0,0.8,-43.5,0.1,-23.2
CN(Cc1ccccc1)c1nc(-c2ccc([N+](=O)[O-])cc2)nc2ccccc12,24.3,-2.2,nt,-0.2,0.2
Cc1noc(C)c1NC(=O)Nc1ccc2c(c1)C(=O)N([C@@H](C)CO)C[C@@H](C)[C@@H](CN(C)C(=O)Nc1ccc3c(c1)OCO3)O2,nt,nt,0.5[16.7 µM],nt,nt
